Test results reported in the supplement of paper PMC9588786.
“And” between values parts separate entries of the source, which are not always exact repeats. Identical values can stand only once. ± gives the standard deviation of the averaged measurements.

tested on: HT-1080; experiment: relative cell viability with RSL3 co-treatment (fraction of control); higher = stronger protection from RSL3-induced ferroptosis (higher viability); settings: 10 µM
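Note: viability read as CCK-8 absorbance at 450 nm in cells co-exposed to the GPX4 inhibitor RSL3, relative to a 0.01% DMSO vehicle control.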

Compound	relative cell viability
O=c1cc(-c2ccccc2)oc2c(O)c(O)ccc12 [7,8-Dihydroxyflavone]	0.713 ± 0.011
Nc1cc(C(F)(F)F)c(-c2cc(N3CCOCC3)nc(N3CCOCC3)n2)cn1 [Buparlisib (BKM120, NVP-BKM120)]	0.643 ± 0.031
Nc1nc(N)c(N=O)c(OCC2CCCCC2)n1	0.82 ± 0.01
Cc1ccc(-n2nc(C(C)(C)C)cc2NC(=O)Nc2ccc(OCCN3CCOCC3)c3ccccc23)cc1 [Doramapimod (BIRB 796)]	0.57 ± 0.03
Cc1ccc(S(=O)(=O)/C=C/C#N)cc1	0.463 ± 0.042
CN1CCN(c2ccc(Nc3cc(-c4cccc(-n5ccc6cc(C7CC7)cc(F)c6c5=O)c4CO)cn(C)c3=O)nc2)CC1	0.763 ± 0.067
COc1cc2c(c(OC)c1OC)-c1c(cc3c(c1OC)OCO3)CC(C)C(C)C2 (centres undefined) [Schisandrin B (Sch B)]	1.01 ± 0.17
FC(F)(F)c1ccc(/C=C/c2nc(COc3ccc(CCCCn4ccnn4)cc3)co2)cc1 [Mubritinib (TAK 165)]	0.653 ± 0.1
Cc1cnc(-c2cnc(NCCNc3ccc(C#N)cn3)nc2-c2ccc(Cl)cc2Cl)[nH]1	0.55 and 0.457
COc1ncc(-c2ccc3nccc(-c4ccnnc4)c3c2)cc1NS(=O)(=O)c1ccc(F)cc1F	0.24 ± 0.14
Clc1ccc(C2(c3ccc(-c4cn[nH]c4)cc3)CCNCC2)cc1	0.373 ± 0.068
CN(C[C@@H]1COCCO1)S(=O)(=O)Nc1ccc2ccc3ncc(-c4cnn(C)c4)cc3c(=O)c2c1	0.657 ± 0.25
CCN1/C(=C/C(C)=O)Sc2ccc(OC)cc21	0.76 ± 0.1
Cc1cc(C)c(/C=C2\C(=O)Nc3ccccc32)[nH]1 [Semaxanib (SU5416)]	0.983 ± 0.15
NC(=O)Nc1cc(-c2cccc(F)c2)sc1C(=O)N[C@H]1CCCNC1	0.55 ± 0.01
C[C@@H](Oc1cc(-c2cnn(C3CCNCC3)c2)cnc1N)c1c(Cl)ccc(F)c1Cl	0.7 ± 0.026
Oc1c2ccccc2c2c3c(cccc13)N=N2	0.71 ± 0.036
COCC(=O)NC/C=C/c1ccc2ncnc(Nc3ccc(Oc4ccc(C)nc4)c(C)c3)c2c1	0.647 ± 0.095
CC(C)(O)CC(=O)NCCn1ccc2ncnc(Nc3ccc(Oc4cccc(C(F)(F)F)c4)c(Cl)c3)c21	0.567 ± 0.04
COc1cc2c(Nc3ccc(NC(=O)c4ccccc4)cc3)ncnc2cc1OCCCN1CCOCC1	0.717 ± 0.23

Compound	relative cell viability
CN1CCN(C2CCN(C(=O)Nc3cc(Oc4ccc(NC(=O)C5(C(=O)Nc6ccc(F)cc6)CC5)c(F)c4)ccn3)CC2)CC1 [Golvatinib (E7050)]	0.717 ± 0.065
COc1ccc(C(=O)Nc2sc3c(c2C(N)=O)CCCC3)cc1OC	0.66 ± 0.087
Cc1cn(-c2cc(NC(=O)c3ccc(C)c(Nc4nccc(-c5cccnc5)n4)c3)cc(C(F)(F)F)c2)cn1 [Nilotinib (AMN-107)]	0.507 ± 0.021
Cc1cc(Nc2nc(N[C@@H](C)c3ccc(F)cc3)c(C#N)cc2F)n[nH]1	0.29 ± 0.017
Cc1nc(Nc2n[nH]c3c2CN(C(=O)N[C@H](CN(C)C)c2ccccc2)C3(C)C)c2sccc2n1	0.557 ± 0.032
CN1CCN(S(=O)(=O)c2ccc(-c3cnc(N)c(C(=O)Nc4cccnc4)n3)cc2)CC1	0.56 ± 0.087
CNc1nc(-c2ccc3c(N)n[nH]c3c2)cc(N2C[C@@H](C(=O)NC3CCCCC3)CC[C@H]2C)n1	0.647 ± 0.13
O=C(Cc1ccc(-c2ccc(OCCN3CCOCC3)cc2)cn1)NCc1ccccc1	0.627 ± 0.16
c1cncc(CN2CCC(n3ncc4c(N5CCOCC5)nc(-c5ccc6[nH]ccc6c5)nc43)CC2)c1	0.347 ± 0.13
Cc1nc(Nc2cnn(C3CCNCC3)c2)nc2c1N(C)C(=O)c1cc3ccccc3cc1N2C	0.627 ± 0.09
Cn1cc(C2=C(c3ccc(Cl)cc3Cl)C(=O)NC2=O)c2ccccc21	0.8333 ± 0.0058
Cn1sc(=O)n(Cc2ccccc2)c1=O	0.887 ± 0.11
O=C(/C=C/c1ccc(O)c(O)c1)c1ccc(O)cc1O [Butein]	0.74 ± 0.075
Cc1nc(Nc2ncc(C(=O)Nc3c(C)cccc3Cl)s2)cc(N2CCN(CCO)CC2)n1 [Dasatinib]	0.553 ± 0.091
Cc1cc(C(=O)NOCCO)c(Nc2ccc(I)cc2F)n(C)c1=O	0.793 ± 0.16
COc1cc2ncnc(Nc3cccc(Cl)c3F)c2cc1OC(=O)N1CCN(C)C[C@H]1C	0.617 ± 0.025
COc1cc2ncnc(Nc3cccc(Cl)c3)c2cc1OC [AG-1478 (Tyrphostin AG-1478)]	0.68 ± 0.2
CSc1cccc(Nc2ncc3cc(-c4c(Cl)cccc4Cl)c(=O)n(C)c3n2)c1	0.683 ± 0.1
CO[C@H]1C[C@@H]2CC[C@@H](C)[C@@](O)(O2)C(=O)C(=O)N2CCCC[C@H]2C(=O)O[C@H]([C@H](C)C[C@@H]2CC[C@@H](OCCO)[C@H](OC)C2)CC(=O)[C@H](C)/C=C(\C)[C@@H](O)[C@@H](OC)C(=O)[C@H](C)C[C@H](C)/C=C/C=C/C=C/1C [Everolimus (RAD001)]	0.607 ± 0.13
